Experimental data published in PubChem BioAssay AID425 (Sanford-Burnham Center for Chemical Genomics, 2006).
Where “and” joins values, the source holds several entries; their conditions need not be identical. Identical values can stand only once. Among all 110,000 compounds or so, about 190 (0.17%) were called active. Rule as the data show it: active = inhibition above about 50%; inactive = the rest. The list comes from a sample in which actives are over-represented; it also holds similar structures and randomly drawn compounds. Results with a measured potency or affinity are listed apart.

Target: Dual specificity protein phosphatase 6 (Rattus norvegicus) (UniProt Q64346)
Sequence (Q64346 whole entry, looked up): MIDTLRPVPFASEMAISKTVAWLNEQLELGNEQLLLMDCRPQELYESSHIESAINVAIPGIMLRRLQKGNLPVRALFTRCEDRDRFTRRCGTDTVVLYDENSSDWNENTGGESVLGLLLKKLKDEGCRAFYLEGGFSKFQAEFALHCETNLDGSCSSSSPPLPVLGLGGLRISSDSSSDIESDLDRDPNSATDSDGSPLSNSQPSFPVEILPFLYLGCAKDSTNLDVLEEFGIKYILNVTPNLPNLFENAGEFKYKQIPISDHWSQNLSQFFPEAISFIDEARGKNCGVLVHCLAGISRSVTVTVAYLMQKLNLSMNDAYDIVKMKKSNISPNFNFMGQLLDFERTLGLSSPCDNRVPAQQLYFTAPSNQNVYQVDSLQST
Test: inhibition of rat DUSP6 enzyme activity – biochemical, in vitro, primary screen (AID 425);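 also: plate controls were vehicle for no effect and reference inhibitor for full effect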
Conditions: recombinant MKP-3 phosphatase activity, fluorescence; at 20 µM; stronger effect = higher value

inhibition, inactive:
CCn1c(N)nc2c1c(=O)n(C)c(=O)n2C -1.5%
O=C(NC(Nc1ccc([N+](=O)[O-])cc1)C(Cl)(Cl)Cl)c1cccc(I)c1 (stereo unspecified) 1.1%
N/C(=N/O)c1nc(N2CCCCC2)nc(N2CCCCC2)n1 -8.2%
COc1cccc(-c2cc(C(=O)NC(C)c3ccccc3)c3ccccc3n2)c1 (stereo unspecified) 2.7%
Cc1cccc(N2CCN(C(=O)c3ccc(Cl)c(Cl)c3)CC2)c1C 3.8%
Cc1ccc(/C=C2\NC(=O)c3ccccc3C2=O)cc1 21%
CCC(=O)c1ccc(N2CCN(C(=O)c3ccc(F)c(F)c3)CC2)c(F)c1 2%
Cc1cc(C)nc(Sc2c(C)nn(-c3ccccc3)c2C)n1 -0.6%
CCOC(=O)N1CCC(N2C(=O)c3ccccc3C2=O)CC1 1.8%
CC(C)Cc1cc(C(=O)NCCN2CCOCC2)no1 -10.2%
Cc1onc(-c2ccccc2)c1C(=O)NCCNc1c(Cl)cccc1[N+](=O)[O-] 3.9%
Cc1ccc(C)n1-c1ccc(C(=O)O)c(Cl)c1 28.4%
CCOC(=O)c1ccc(N2C(=O)C(O)=C(C(C)=O)C2c2ccccn2)cc1 (stereo unspecified) -5.9%
Cc1cc(N2C(=O)NC(=O)/C(=C\c3ccc(N(C)C)o3)C2=O)ccc1Br 2.1%
O=C1/C(=C/c2cccc3ccccc23)SC(=S)N1Cc1ccco1 1.1%
O=c1/c(=C/c2ccc(-c3ccc([N+](=O)[O-])cc3Cl)o2)sc2nc3cc(Br)cnc3n12 1%
Cc1ccc(-c2nc(-c3cc4cc([N+](=O)[O-])c(O)cc4oc3=O)cs2)cc1 -1.3%
O=C1/C(=C/c2ccc(-c3ccc(Cl)cc3C(=O)O)o2)Sc2ccccc21 7.4%
CCOc1ccc(NCC(=O)N/N=C/c2cc([N+](=O)[O-])ccc2O)cc1 5.2%
CC(=O)NC1=C(N(C)C)C(=O)c2ccccc2C1=O 0.7%
O=[N+]([O-])c1cccc(S(=O)(=O)/N=C(/Nc2ccccc2)c2ccccc2)c1 0.1%
O=C1c2ccccc2-c2onc3ccc(Sc4ccccc4)c1c23 7.7%
O=C(c1cc2ccccc2oc1=O)N1CCCN(C(=O)c2cc3ccccc3oc2=O)CC1 3.4%
Cc1cc(C)n(C(=O)CNC(=O)c2ccco2)n1 1.1% and -4%
CSCCNS(=O)(=O)c1ccc(NC(C)=O)cc1 1.1%
COc1ccc(Cl)cc1C(=O)Nc1nc2ccc(S(C)(=O)=O)cc2s1 3.8%
CC(C)Cn1c(=S)[nH]c2sc3c(c2c1=O)CC(C)(C)OC3 3.9%
CCOC(=O)/C=C/CSc1nc2sc3c(c2c(=O)[nH]1)CCCC3 3.4%
Cn1c(CCNC(=O)c2ccccc2F)nnc1SCc1nc2ccccc2c(=O)[nH]1 -5.4%
CCOc1ccc(Nc2ccc3noc4c3c2C(=O)c2ccccc2-4)cc1 3.7%
Cc1cc(Cl)c2cc(C(=O)O)ccc2n1 3.5%
CCC(=O)N1c2ccc(S(=O)(=O)CCC(=O)N3CCn4c3nc3ccccc34)cc2CC1C (stereo unspecified) 6.1%
O=C(CN1CCCCCC1)Nc1cccc2c1OCO2 0.2% and -9.3%
COc1ccc(/C=C(\NC(=O)c2ccccc2)C(=O)NCC(C)C)cc1OC 3%
N#Cc1c(N)sc2c1CCN(Cc1ccccc1)C2 14.1%
COc1ccc(/C=N/Nc2nnc(-c3ccccc3)c(-c3ccccc3)n2)cc1 0.6%
COc1ccc(/C=C/C(=O)NC(=S)Nc2ccc(S(=O)(=O)N=C(N)N)cc2)cc1 -1.1%
Cc1c(C#N)c2nc3ccccc3n2c(=O)/c1=C\c1c(O)n(-c2ccc(Br)cc2)[nH]c1=O 2.8%
CSc1nc(NCCOCCO)c2sc3nc(-c4ccco4)c4c(c3c2n1)CCC4 -0.3%
COc1ccc(S(=O)(=O)Nc2cc(C)c(O)c(S(=O)(=O)c3ccccc3)c2)cc1 -2.6%
Cc1c(CN(C)C)c2c(n1C)C(=O)c1ccc(Br)cc1-2 1.2%
O=C(Nc1ncc(Cc2ccc(Cl)c(Cl)c2)s1)c1ccccc1Cl 3.9%
COc1cc(/C=N/NC(=O)Cc2nnc(N)s2)ccc1OCc1ccc(Cl)cc1Cl 0.3%
CC(C(=O)NCc1ccccn1)N1C(=O)c2ccccc2C1=O (stereo unspecified) -2.2%
Cc1ccccc1N1C(=O)/C(=C\c2cccs2)SC1=S 0.2%
Cc1ccc(S(=O)(=O)NCC(=O)N(CCc2ccccc2)CC(=O)NCc2ccco2)cc1 -4.7%
C=CCc1cccc2cc(C(=O)NCc3ccccc3)c(=O)oc12 6.2%
COc1ccc(OC)c(CNC(=O)COc2cc(=O)n(C)c3ccccc23)c1 -0.9%
COc1ccc(C(=O)NCCn2ccc3ccccc32)cc1OC -4.9%
COC(=O)c1ccc(C(=O)OC)c(N)c1 -12.2%
C=CCN1C(=O)NC(=O)/C(=C\c2ccc(OCc3ccc(Cl)cc3)c(OC)c2)C1=O 5.1%
O=C(NCc1cccs1)C1CCN(S(=O)(=O)N2CCCC2)CC1 3.1%
Cc1nc(SCC(=O)Nc2ccc(F)cc2)c2oc3ccccc3c2n1 -2.1%
COc1cccc(C2=NN(C(=O)COc3ccccc3)C(O)(C(F)(F)F)C2)c1 (stereo unspecified) 1.7%
CCCOc1cccc(C(=O)Nc2ccc(Br)cc2C(=O)O)c1 2.6%

inhibition, active:
Cc1ccc(C(=O)O)cc1-n1c(C)ccc1C 59%
O=C1C(=O)c2ccccc2C(O)=C1[N+](=O)[O-] 106%
Oc1c(Br)cc(Br)cc1C=Nc1ccc(Br)c2cccnc12 52.9%
Cc1ccc(C)n1-c1ccc(C(=O)O)c(O)c1 101%
O=C(Nc1ccc(-c2nc3ccccc3[nH]2)cc1)c1ccc(Cl)c(Cl)c1 51.8%
CC(=O)C(C(C)=O)C1=C(Cl)C(=O)C(=O)c2ccccc21 71%
Cc1cccc(C=Nc2ccc(O)cc2)c1 118%
Cc1ccc(C)n1-c1ccc(Cl)cc1C(=O)O 104%
CC1(C)OC(=O)C(=Cc2ccc(I)o2)C(=O)O1 101%
CCOC(=O)c1c2c(n(C)c1CO)C(=O)C(=O)c1ccc(Br)cc1-2 120%
O=C1C=C/C(=N\S(=O)(=O)c2cccc([N+](=O)[O-])c2)c2ccccc21 78.3%
